# Experimental data: article PMC7862700, “An all-to-all approach to the identification of sequence-specific readers for epigenetic DNA modifications on cytosine”
# Biological target: T1, SPDEF (Homo sapiens, UniProt O95238 1-335)
# T1 sequence: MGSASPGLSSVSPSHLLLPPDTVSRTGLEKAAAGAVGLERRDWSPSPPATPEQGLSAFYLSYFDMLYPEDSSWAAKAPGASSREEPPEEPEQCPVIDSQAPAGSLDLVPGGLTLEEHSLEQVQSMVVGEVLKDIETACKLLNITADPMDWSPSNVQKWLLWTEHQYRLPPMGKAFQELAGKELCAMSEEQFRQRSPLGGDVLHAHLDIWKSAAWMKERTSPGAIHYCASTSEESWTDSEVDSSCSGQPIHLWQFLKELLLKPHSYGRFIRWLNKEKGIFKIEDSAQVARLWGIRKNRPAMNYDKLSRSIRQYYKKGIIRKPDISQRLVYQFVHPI
# Assay: DAPPL (digital affinity profiling via proximity ligation, sequencing); 10 mM Tris-HCl pH 7.5, 50 mM NaCl, 1 mM DTT, 4% glycerol, room temperature, 30 min; GST-TFs on glutathione beads, 16-mer random dsDNA library, 0.1% formaldehyde crosslink after washing; high values mean tight binding
# Conditions: protein: recombinant; tags: N-terminal GST; dsDNA, one strand shown
# In short: (§1)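 Pools were built from human transcription factors expressed in yeast as GST fusions, captured on glutathione beads and DNA-barcoded, along with a tag-only sample. Incubation with 200 nmole of a 16-mer random double-stranded DNA library lasted 30 min at room temperature in Tris/NaCl/DTT/glycerol buffer, and was followed by washing, 0.1% formaldehyde crosslinking, proximity ligation, PCR amplification and Illumina NextSeq500 sequencing. Binding signal is the quotient of each hexamer's read frequency for a factor and its frequency for the tag-only sample.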
row,Sequence,binding signal
1,AACACG,"1.22 fold enrichment (6-mer frequency, TF over GST control)"
2,ACTTAC,"1.13 fold enrichment (6-mer frequency, TF over GST control)"
3,CTGGAC,"1.12 fold enrichment (6-mer frequency, TF over GST control)"
4,TGCCTT,"1.32 fold enrichment (6-mer frequency, TF over GST control)"
5,ATGGGC,"1.24 fold enrichment (6-mer frequency, TF over GST control)"
6,CACACA,"1.07 fold enrichment (6-mer frequency, TF over GST control)"
7,TCCCTG,"1.19 fold enrichment (6-mer frequency, TF over GST control)"
8,ACCCTC,"1.11 fold enrichment (6-mer frequency, TF over GST control)"
9,ACTCCC,"1.32 fold enrichment (6-mer frequency, TF over GST control)"
10,CCGATC,"1.22 fold enrichment (6-mer frequency, TF over GST control)"
11,GTTTTG,"1.24 fold enrichment (6-mer frequency, TF over GST control)"
12,AACAAG,"1.05 fold enrichment (6-mer frequency, TF over GST control)"
13,TGGCAG,"1.05 fold enrichment (6-mer frequency, TF over GST control)"
14,CTTCTA,"1.3 fold enrichment (6-mer frequency, TF over GST control)"
15,AAGAAT,"1.07 fold enrichment (6-mer frequency, TF over GST control)"
16,GTAATC,"1.12 fold enrichment (6-mer frequency, TF over GST control)"
17,GTCTCT,"1.15 fold enrichment (6-mer frequency, TF over GST control)"
18,ATTTGT,"1.33 fold enrichment (6-mer frequency, TF over GST control)"
19,GTAGCA,"1.08 fold enrichment (6-mer frequency, TF over GST control)"
20,TTGCTA,"1.31 fold enrichment (6-mer frequency, TF over GST control)"

row,Sequence,binding signal
1,GACATC,"1.57 fold enrichment (6-mer frequency, TF over GST control)"
2,CACTTG,"1.35 fold enrichment (6-mer frequency, TF over GST control)"
3,TGACAC,"1.11 fold enrichment (6-mer frequency, TF over GST control)"
4,CGCCGC,"1.08 fold enrichment (6-mer frequency, TF over GST control)"
5,GTCCTT,"1.29 fold enrichment (6-mer frequency, TF over GST control)"
6,GATGTC,"1.53 fold enrichment (6-mer frequency, TF over GST control)"
7,GCAACT,"1.11 fold enrichment (6-mer frequency, TF over GST control)"
8,TACGTC,"1.33 fold enrichment (6-mer frequency, TF over GST control)"
9,TAACTT,"1.28 fold enrichment (6-mer frequency, TF over GST control)"
10,ATCCAC,"1.18 fold enrichment (6-mer frequency, TF over GST control)"
11,AGTTCC,"2.56 fold enrichment (6-mer frequency, TF over GST control)"
12,TCTGTT,"1.35 fold enrichment (6-mer frequency, TF over GST control)"
13,ACATTG,"1.12 fold enrichment (6-mer frequency, TF over GST control)"
14,CCGAGC,"1.06 fold enrichment (6-mer frequency, TF over GST control)"
15,CCGGAC,"2.1 fold enrichment (6-mer frequency, TF over GST control)"
16,CCCCAC,"1.2 fold enrichment (6-mer frequency, TF over GST control)"
17,TCCCAA,"1.18 fold enrichment (6-mer frequency, TF over GST control)"
18,AAGTAG,"1.07 fold enrichment (6-mer frequency, TF over GST control)"
19,CTTTAG,"1.02 fold enrichment (6-mer frequency, TF over GST control)"

# Biological target: T2, ETV7 (Homo sapiens, UniProt Q9Y603 1-341)
# T2 sequence: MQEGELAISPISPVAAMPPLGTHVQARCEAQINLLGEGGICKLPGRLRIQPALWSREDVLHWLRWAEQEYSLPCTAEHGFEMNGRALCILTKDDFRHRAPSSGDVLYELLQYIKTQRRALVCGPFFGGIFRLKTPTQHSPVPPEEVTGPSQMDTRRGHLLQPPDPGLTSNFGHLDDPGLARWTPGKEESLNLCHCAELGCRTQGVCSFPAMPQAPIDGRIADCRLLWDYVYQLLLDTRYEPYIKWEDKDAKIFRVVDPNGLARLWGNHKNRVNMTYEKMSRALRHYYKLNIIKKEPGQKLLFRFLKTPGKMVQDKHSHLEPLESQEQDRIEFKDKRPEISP
# Assay: as above
# Conditions: protein: recombinant; tags: N-terminal GST; dsDNA, one strand shown
# In short: as §1
row,Sequence,binding signal
1,AACACG,"1.13 fold enrichment (6-mer frequency, TF over GST control)"
2,ACTTAC,"1.14 fold enrichment (6-mer frequency, TF over GST control)"
3,CTGGAC,"1.09 fold enrichment (6-mer frequency, TF over GST control)"
4,TGCCTT,"1.28 fold enrichment (6-mer frequency, TF over GST control)"
5,ATGGGC,"1.22 fold enrichment (6-mer frequency, TF over GST control)"
6,CACACA,"1.1 fold enrichment (6-mer frequency, TF over GST control)"
7,TCCCTG,"1.23 fold enrichment (6-mer frequency, TF over GST control)"
8,ACCCTC,"1.13 fold enrichment (6-mer frequency, TF over GST control)"
9,ACTCCC,"1.31 fold enrichment (6-mer frequency, TF over GST control)"
10,CCGATC,"1.31 fold enrichment (6-mer frequency, TF over GST control)"
11,GTTTTG,"1.13 fold enrichment (6-mer frequency, TF over GST control)"
12,AACAAG,"1.14 fold enrichment (6-mer frequency, TF over GST control)"
13,TGGCAG,"1.04 fold enrichment (6-mer frequency, TF over GST control)"
14,CTTCTA,"1.43 fold enrichment (6-mer frequency, TF over GST control)"
15,AAGAAT,"1.1 fold enrichment (6-mer frequency, TF over GST control)"
16,GTAATC,"1.17 fold enrichment (6-mer frequency, TF over GST control)"
17,GTCTCT,"1.02 fold enrichment (6-mer frequency, TF over GST control)"
18,ATTTGT,"1.34 fold enrichment (6-mer frequency, TF over GST control)"
19,GTAGCA,"1.06 fold enrichment (6-mer frequency, TF over GST control)"
20,TTGCTA,"1.37 fold enrichment (6-mer frequency, TF over GST control)"

row,Sequence,binding signal
1,GACATC,"1.31 fold enrichment (6-mer frequency, TF over GST control)"
2,CACTTG,"1.37 fold enrichment (6-mer frequency, TF over GST control)"
3,TGACAC,"1.28 fold enrichment (6-mer frequency, TF over GST control)"
4,CGCCGC,"1.11 fold enrichment (6-mer frequency, TF over GST control)"
5,GTCCTT,"1.11 fold enrichment (6-mer frequency, TF over GST control)"
6,GATGTC,"1.27 fold enrichment (6-mer frequency, TF over GST control)"
7,GCAACT,"1.2 fold enrichment (6-mer frequency, TF over GST control)"
8,TACGTC,"1.27 fold enrichment (6-mer frequency, TF over GST control)"
9,TAACTT,"1.25 fold enrichment (6-mer frequency, TF over GST control)"
10,ATCCAC,"1.18 fold enrichment (6-mer frequency, TF over GST control)"
11,AGTTCC,"1.94 fold enrichment (6-mer frequency, TF over GST control)"
12,TCTGTT,"1.46 fold enrichment (6-mer frequency, TF over GST control)"
13,ACATTG,"1.2 fold enrichment (6-mer frequency, TF over GST control)"
14,CCGAGC,"1.15 fold enrichment (6-mer frequency, TF over GST control)"
15,CCGGAC,"1.39 fold enrichment (6-mer frequency, TF over GST control)"
16,CCCCAC,"1.11 fold enrichment (6-mer frequency, TF over GST control)"
17,TCCCAA,"1.11 fold enrichment (6-mer frequency, TF over GST control)"
18,AAGTAG,"1.23 fold enrichment (6-mer frequency, TF over GST control)"
19,CTTTAG,"1.2 fold enrichment (6-mer frequency, TF over GST control)"

# Biological target: T3, ELF5 (Homo sapiens, UniProt Q9UKW6-2 1-255)
# T3 sequence: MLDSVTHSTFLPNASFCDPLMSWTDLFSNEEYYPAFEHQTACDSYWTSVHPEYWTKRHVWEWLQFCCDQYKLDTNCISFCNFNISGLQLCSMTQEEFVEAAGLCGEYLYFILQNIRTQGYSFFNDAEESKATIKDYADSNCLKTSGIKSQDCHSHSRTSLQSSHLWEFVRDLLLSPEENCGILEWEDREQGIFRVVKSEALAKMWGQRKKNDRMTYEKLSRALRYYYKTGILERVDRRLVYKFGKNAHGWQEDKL
# Assay: as above
# Conditions: protein: recombinant; tags: N-terminal GST; dsDNA, one strand shown
# In short: as §1
row,Sequence,binding signal
1,AACACG,"1.22 fold enrichment (6-mer frequency, TF over GST control)"
2,ACTTAC,"1.21 fold enrichment (6-mer frequency, TF over GST control)"
3,CTGGAC,"1.16 fold enrichment (6-mer frequency, TF over GST control)"
4,TGCCTT,"1.39 fold enrichment (6-mer frequency, TF over GST control)"
5,ATGGGC,"1.26 fold enrichment (6-mer frequency, TF over GST control)"
6,CACACA,"1.06 fold enrichment (6-mer frequency, TF over GST control)"
7,TCCCTG,"1.38 fold enrichment (6-mer frequency, TF over GST control)"
8,ACCCTC,"1.06 fold enrichment (6-mer frequency, TF over GST control)"
9,ACTCCC,"1.38 fold enrichment (6-mer frequency, TF over GST control)"
10,CCGATC,"1.1 fold enrichment (6-mer frequency, TF over GST control)"
11,GTTTTG,"1.13 fold enrichment (6-mer frequency, TF over GST control)"
12,AACAAG,"1.22 fold enrichment (6-mer frequency, TF over GST control)"
13,TGGCAG,"1.09 fold enrichment (6-mer frequency, TF over GST control)"
14,CTTCTA,"1.39 fold enrichment (6-mer frequency, TF over GST control)"
15,AAGAAT,"1.15 fold enrichment (6-mer frequency, TF over GST control)"
16,GTAATC,"1.18 fold enrichment (6-mer frequency, TF over GST control)"
17,GTCTCT,"1.11 fold enrichment (6-mer frequency, TF over GST control)"
18,ATTTGT,"1.26 fold enrichment (6-mer frequency, TF over GST control)"
19,GTAGCA,"1.1 fold enrichment (6-mer frequency, TF over GST control)"
20,TTGCTA,"1.21 fold enrichment (6-mer frequency, TF over GST control)"

row,Sequence,binding signal
1,GACATC,"1.35 fold enrichment (6-mer frequency, TF over GST control)"
2,CACTTG,"1.33 fold enrichment (6-mer frequency, TF over GST control)"
3,TGACAC,"1.19 fold enrichment (6-mer frequency, TF over GST control)"
4,CGCCGC,"1.08 fold enrichment (6-mer frequency, TF over GST control)"
5,GTCCTT,"1.43 fold enrichment (6-mer frequency, TF over GST control)"
6,GATGTC,"1.42 fold enrichment (6-mer frequency, TF over GST control)"
7,GCAACT,"1.18 fold enrichment (6-mer frequency, TF over GST control)"
8,TACGTC,"1.23 fold enrichment (6-mer frequency, TF over GST control)"
9,TAACTT,"1.44 fold enrichment (6-mer frequency, TF over GST control)"
10,ATCCAC,"1.16 fold enrichment (6-mer frequency, TF over GST control)"
11,AGTTCC,"2.79 fold enrichment (6-mer frequency, TF over GST control)"
12,TCTGTT,"1.4 fold enrichment (6-mer frequency, TF over GST control)"
13,ACATTG,"1.07 fold enrichment (6-mer frequency, TF over GST control)"
14,CCGAGC,"1.12 fold enrichment (6-mer frequency, TF over GST control)"
15,CCGGAC,"1.77 fold enrichment (6-mer frequency, TF over GST control)"
16,CCCCAC,"1.19 fold enrichment (6-mer frequency, TF over GST control)"
17,TCCCAA,"1.21 fold enrichment (6-mer frequency, TF over GST control)"
18,AAGTAG,"1.28 fold enrichment (6-mer frequency, TF over GST control)"
19,CTTTAG,"1.05 fold enrichment (6-mer frequency, TF over GST control)"
